Shown are actives, neighbours in structure and some others; about 22% of the full set was active somewhere.
CYP2C19 inhib – blocks human cytochrome P450 2C19; P33261; inhibition, % at 5 µM; CYP2C19 Supersomes, luciferin-H EGE luminescence, 30 min; AID 778; 21% of 96,000 active;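 active means CYP2C19 inhibition above a set limit at 5 µM in the primary screen, cut at about 50% in these data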;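 further: plate controls were negative control wells for no effect and 2.5 mM tranylcypromine positive control for full effect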
Target sequence (P33261 whole entry, looked up): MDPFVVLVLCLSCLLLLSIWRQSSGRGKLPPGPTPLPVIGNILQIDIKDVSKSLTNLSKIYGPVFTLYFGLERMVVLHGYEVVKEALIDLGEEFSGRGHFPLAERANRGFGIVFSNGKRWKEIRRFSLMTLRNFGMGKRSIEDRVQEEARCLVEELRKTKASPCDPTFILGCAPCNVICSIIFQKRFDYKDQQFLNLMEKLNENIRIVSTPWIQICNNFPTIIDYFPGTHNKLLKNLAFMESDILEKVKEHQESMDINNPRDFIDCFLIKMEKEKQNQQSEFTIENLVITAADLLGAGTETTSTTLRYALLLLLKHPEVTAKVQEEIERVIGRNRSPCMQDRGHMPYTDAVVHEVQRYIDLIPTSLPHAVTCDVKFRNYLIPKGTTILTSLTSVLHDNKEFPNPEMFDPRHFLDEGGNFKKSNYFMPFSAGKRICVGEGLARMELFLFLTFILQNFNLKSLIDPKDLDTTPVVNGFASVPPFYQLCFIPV
Measles CPE – protection of cells from measles virus. Measles virus-infected cells, CPE protection, absorbance. protection (pct of control), % at 4 µM. 1.5% of 140,000 active. AID 841; in the data active means protection mostly above about 24%, no sharp cut-off; inactive means mostly below about 26%
CYP2C9 inhib – inhibitors of human CYP2C9 | P11712 | 20% of 96,000 active | CYP2C9 Supersomes, luciferin-H conversion, luminescence | inhibition, % at 5 µM;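 active means blocking of liver enzyme CYP2C9 beyond about 50% at 5 µM, limit read from the data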
CYP2C9 act – CYP2C9 (human) activation. recombinant CYP2C9, luciferin-H conversion, luminescence; hits give high values; factor 1 = untreated enzyme, 0 = blocked. AID 1024. 1.4% of 96,000 active. activation factor at 5 µM. P11712;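 active means activation factor of 2 or more for CYP2C9 at a 5 µM dose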;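 further: 0 = sulfaphenazole-blocked wells and 1 = vehicle-only wells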
CYP2C19 act – cytochrome P450 2C19 (human) activation; P33261; activation factor at 5 µM; 96,000 tested, under 10 active; recombinant CYP2C19, luciferin-H EGE luminescence; hits give high values; 0 = fully inhibited enzyme, 1 = untreated enzyme;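 active means activation factor of at least 2 at 5 µM in the primary screen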;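 further: 0 = wells with 2.5 mM tranylcypromine and 1 = vehicle-only wells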
Starred values were filed as active, the others as inactive; · = no result given.

SMILES | CYP2C19 inhib | Measles CPE | CYP2C9 inhib | CYP2C9 act | CYP2C19 act
CC(=O)Nc1ccc2c(c1)CC1(C(=O)N(C)C(=O)N(C)C1=O)C1CCCN21 (stereo not drawn) | 4 | 5 | 7 | 0.9 | 1
O=C(c1ccccc1)c1cn(CC(=O)N2CCOCC2)c2ccccc12 | 41 | 16 | 53* | 0.5 | 0.6
Cc1ccc(N(C)C(=O)Oc2ccc(C(=O)c3ccc(Cl)cc3)cc2)cc1 | 50* | 14 | 60* | 0.4 | 0.5
O=C(c1ccccc1F)c1cn(CC(=O)N2CCCCC2)c2ccccc12 | 80* | 8 | 30 | 0.7 | 0.2
CCC(=NCCc1c[nH]c2ccccc12)c1c(O)n(C)c(=O)n(C)c1=O | 59* | 8 | 50* | 0.5 | 0.4
CN1CCC(OC(=O)C2c3ccccc3Oc3ccccc32)CC1 | 25 | 13 | 11 | 0.9 | 0.7
CC12CN3CC(C)(CN(C1)C31CCSCC1)C2=O | -3 | 6 | -2 | 1 | 1
O=C1C2CCCN2C(c2ccc(Cl)c(Cl)c2)N1c1ccccn1 (stereo not drawn) | · | 27 | · | · | ·
Cc1ccccc1C1=NCC(=O)N(CC(=O)NCc2ccco2)c2sc3c(c21)CCCC3 | 66* | 5 | 84* | 0.2 | 0.3
Nc1ccc(S(=O)(=O)N2CC3CC(C2)c2cccc(=O)n2C3)cc1 (stereo not drawn) | -11 | 16 | -16 | 1.2 | 1.1
C[C@H]1CCCC(=O)CCC/C=C/c2cc(O)cc(O)c2C(=O)O1 | 88* | 9 | 90* | 0.1 | 0.1
CC(O)(CS(=O)(=O)c1ccccc1)C(=O)Nc1ccc(C(F)(F)F)cc1 (stereo not drawn) | 65* | 5 | 9 | 0.9 | 0.4
CN1CCN(c2nc([N+](=O)[O-])nn2C)CC1 | · | 4 | · | · | ·
COc1ccccc1N1CCN(Cc2ccccc2Cl)CC1 | 44 | 10 | 16 | 0.8 | 0.6
C=C1N2CCC(CC2)C1(O)c1ccc(C)c(C)c1 (stereo not drawn) | · | 6 | · | · | ·
COc1ccc(CCNC(=O)c2c(N)n(CCN3CCOCC3)c3nc4ccccc4nc23)cc1OC | 54* | 8 | 83* | 0.2 | 0.5
NP(=O)(OCC(F)(F)F)Oc1cccc2ccccc12 (stereo not drawn) | · | 8 | · | · | ·
OC(c1ccccc1)(c1ccccc1)c1ccncc1 | · | 13 | · | · | ·
CCCCCn1c(N)c(C(=O)NCCN2CCOCC2)c2nc3ccccc3nc21 | 1 | 3 | 7 | 0.9 | 1
Cc1ccc(NC(=O)CN2C(=O)CN=C(c3ccccc3)c3cc(Cl)ccc32)cc1 | 90* | 36 | 80* | 0.2 | 0.1
Fc1ccccc1CCNCc1ccccc1 | · | 7 | · | · | ·
COCCOC(=O)c1c(C)n(C)c2ccc(OC(=O)N(C)C)cc12 | 27 | 4 | 54* | 0.5 | 0.7
O=C(CCS(=O)(=O)c1ccc(Br)cc1)N1CCC2(CC1)OCCO2 | 11 | 16 | 14 | 0.9 | 0.9
CCc1ccc(-n2c(O)c(/C=N/N3CCCCC3c3cccnc3)c(=O)[nH]c2=O)cc1 (stereo not drawn) | · | 7 | · | · | ·
Cn1c(=O)cc(OCC(=O)N2CCN(Cc3ccc4c(c3)OCO4)CC2)c2ccccc21 | 55* | 8 | 72* | 0.3 | 0.5
SMILES | CYP2C19 inhib | Measles CPE | CYP2C9 inhib | CYP2C9 act | CYP2C19 act
CCN(C(=O)Oc1ccccc1)c1ccc(C(O)(C(=O)OC)C(F)(F)F)cc1 (stereo not drawn) | · | 24 | · | · | ·
CCn1cc(C(=O)c2ccccc2)c2ccccc21 | 28 | 11 | -150 | 2.5* | 0.7
CC(C)CC(=O)NC(Oc1ccc(Cl)cc1)C(Cl)(Cl)Cl (stereo not drawn) | 82* | 4 | 31 | 0.7 | 0.2
Cc1ccccc1-n1c(C)nc2sccc2c1=O | 53* | 24 | 5 | 1 | 0.5
O=C(CN1CC=C(c2ccccc2)CC1)Nc1cc(Cl)ccc1Cl | · | 9 | · | · | ·
CCN1C(=O)c2ccccc2Sc2ccc(C(=O)N3CCC4(CC3)OCCO4)cc21 | 6 | 3 | 83* | 0.2 | 0.9
CCC(C)C1N=C(c2ccccc2)c2cc(Cl)ccc2N(CC(=O)NCc2ccco2)C1=O (stereo not drawn) | -9 | 14 | -3 | 1 | 1.1
CCOC(=O)c1c(C)[nH]c(C(=O)C(Cc2ccccc2)N(C)C)c1C (stereo not drawn) | 37 | 13 | 84* | 0.2 | 0.6
CCOC(=O)C(NC(=O)CC)(Nc1ccc(C(O)(C(=O)OCC)C(F)(F)F)cc1C)C(F)(F)F (stereo not drawn) | 34 | 7 | 54* | 0.5 | 0.7
Cc1ccc(-n2c(O)c(C=NCCN3CCOCC3)c(=O)[nH]c2=O)cc1 | 14 | 4 | 22 | 0.8 | 0.9
COc1ccc(C(C)=O)cc1CC(C(=O)c1ccccc1)N(C)C (stereo not drawn) | · | 7 | · | · | ·
Cc1cccc(-n2c(-c3cccs3)nc3ccccc3c2=O)c1 | · | 8 | · | · | ·
Cc1nc2ccc(Cl)cn2c1P(=S)(N1CCOCC1)N1CCOCC1 | 5 | 7 | 15 | 0.8 | 1
CN(C)c1ccc(NC(=O)CN2C(=O)CN=C(c3ccccc3)c3ccccc32)cc1 | 65* | 9 | 1 | 1 | 0.3
CCCCCSc1cc(OC)c(CCNC)cc1OC | 62* | 14 | 11 | 0.9 | 0.4
Clc1ccccc1CN1CCN(c2ccccc2)CC1 | 99* | 25 | 41 | 0.6 | 0
Cc1ccccc1N1C(=O)CC(=O)N(c2ccccc2C)C1=O | · | 15 | · | · | ·
CCOC(=O)N(CC)c1ccc(C(O)(C(=O)OCC)C(F)(F)F)cc1 (stereo not drawn) | 58* | 30 | 77* | 0.2 | 0.4
Cc1nc2cc(-c3cccc(F)c3)nn2c(C)c1CCC(=O)N1CCC2(CC1)OCCO2 | 28 | 25* | 18 | 0.8 | 0.7
O=c1c2ccccc2nc(-c2cccs2)n1-c1ccccc1 | 22 | 10 | 33 | 0.7 | 0.8
CCCNC(=O)c1c(N)n(CC2CCCO2)c2nc3ccccc3nc12 (stereo not drawn) | 2 | 2 | 6 | 0.9 | 1
COc1ccc(Cn2c(N)c(C(=O)NCc3ccco3)c3nc4ccccc4nc32)cc1 | 59* | 7 | 84* | 0.2 | 0.4
Cc1cc(Br)ccc1N1C(=O)CC(=O)NC1=O | -5 | 38* | -11 | 1.1 | 1
COC(=O)C(O)(c1cn(C)c2ccccc12)C(F)(F)F (stereo not drawn) | 6 | 46* | -180 | 2.8* | 0.9
OC(c1ccccc1)(c1ccccc1)C1CCNCC1 | 3 | 6 | 60* | 0.4 | 1
O=c1c2ccccc2[nH]c(=S)n1-c1ccc2c(c1)OCO2 | 97* | 3 | 83* | 0.2 | 0
CCCCCCn1c(N)c(C(=O)NCCN2CCOCC2)c2nc3ccccc3nc21 | 54* | 4 | 34 | 0.7 | 0.5
CC(C)(C)NC(=O)Cn1cc(C(=O)c2ccccc2F)c2ccccc21 | 38 | 4 | 38 | 0.6 | 0.6
O=C1c2ccccc2C2(c3ccc(Cl)cc3)NCCN12 (stereo not drawn) | 30 | 5 | 2 | 1 | 0.7
CN(C)C(=O)Oc1ccc(OCc2n(C)c3ccccc3[n+]2C)cc1 | · | 11 | · | · | ·
